# Assay outcomes: PubChem, several laboratories
# Sampled rows, rich in hits. Any-hit rate of the full collection: about 4.2%.
# tim10-1 inh = growth inhibitors of tim10-1 mutant yeast, primary screen, luminescence, uHTS | S. cerevisiae tim10-1 ts strain growth, BacTiter-Glo, 24 h | inhibition, % at 20 µM | 330,000 tested, 2.2% active;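 active = inhibition of at least 40%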;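 note: mutant grown at 25 °C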
# TIM10 inh = growth inhibitors of isogenic TIM10 control yeast, primary screen, counter-screen for tim10-1 yeast inhibitor project, luminescence, uHTS; AID 463195, 2010; S. cerevisiae TIM10 strain growth, BacTiter-Glo luminescence, 24 h; inhibition, % at 10 µM; 330,000 tested, 1.4% active;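 active = inhibition of 40% or more at the single tested concentration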;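 note: wild-type TIM10 isogenic control strain grown at permissive 25 °C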
# NALP3 yeast inh = NALP3 inflammasome inhibitors in reconstituted yeast, primary screen, luminescence, uHTS | inhibition, % at 10 µM | AID 2825, 2010 | 330,000 tested, 0.39% active | Yeast reconstituted NLRP3/ASC/caspase-1, beta-gal luminescence, 24 h;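 active = inhibition of 50% or more; inactive = inhibition below 50%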
# V-ATPase pH = regulators of yeast V-ATPase proton pumping, primary screen, pHLuorin cytosolic pH fluorescence; 350,000 tested, 0.37% active; response, % at 10 µM; S. cerevisiae; in the data active = response mostly above about 7.3%, no sharp cut-off; inactive = mostly below about 5.4%; note: actives read high
# NALP1 inh = NALP1 inflammasome inhibitors in reconstituted yeast, colorimetric, S. cerevisiae, triplicate retest; inhibition, % at 10 µM; S. cerevisiae NALP1/ASC/caspase-1 growth, X-gal OD620, 72 h; 280,000 tested, 0.61% active; in the data active = inhibition mostly above about 24%, no sharp cut-off; inactive = mostly below about 32%
# tim23-1 inh = growth inhibitors of tim23-1 mutant yeast, primary screen, luminescence, uHTS. S. cerevisiae tim23-1 growth, BacTiter-Glo luminescence, 24 h. inhibition, % at 20 µM. 330,000 tested, 1.3% active;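 active = growth inhibition of the mutant yeast at or above 50%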;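 note: temperature-sensitive mutant grown at 25 °C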
# tim10-1 confirm = growth inhibitors of tim10-1 mutant yeast, confirmation, single concentration, luminescence, S. cerevisiae | 7,400 tested, 56% active | AID 463213, 2010 | shares compounds with tim10-1 inh | inhibition, % at 20 µM | S. cerevisiae tim10-1 ts strain growth, BacTiter-Glo, 24 h;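 active = inhibition of yeast growth at or above a set limit in either of two repeat tests at 20 µM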;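 note: tim10-1 mutant grown at permissive 25 °C to find synthetic lethal compounds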
# Numbers stand for hits; – = inactive; · = not tested or not shown.
SMILES,tim10-1 inh,TIM10 inh,NALP3 yeast inh,V-ATPase pH,NALP1 inh,tim23-1 inh,tim10-1 confirm
CCOC(=O)/C=C/C(=O)Nc1ccccc1C(=O)NC1CCCCC1,46,–,–,–,–,–,–
CN1CCN(c2ccccc2NC(=O)c2ccc(-c3cccc(Cl)c3)o2)CC1,60,–,–,–,–,–,47
CN1CCC(NC(=O)c2cccc(Oc3ccccc3)c2)CC1,–,–,–,–,–,–,·
Oc1cccc2ccc(/C=C/c3cccs3)nc12,41,–,–,–,–,–,–
COc1cc(C(=O)Nc2ccc(S(=O)(=O)N3CCCCC3C)cc2)cc(OC)c1OC (configuration not stated),46,–,–,–,–,–,38
Cc1ccc(C2C3=C(CC(C)(C)CC3=O)NC3=C2C(=O)c2ccccc23)cc1 (configuration not stated),–,–,–,–,–,–,·
Cc1ccc(S(=O)(=O)N2CCN(c3ccccc3)CC2)cc1C(=O)NC1CCCCC1,–,–,–,–,–,–,·
CCOC(=O)C1=CN(Cc2cccc(F)c2)S(=O)(=O)N(CC)C1c1ccc(F)c(Cl)c1 (configuration not stated),–,–,·,–,·,–,·
O=C(COc1ccccc1)NCC(c1ccco1)N1CCN(c2ccccc2F)CC1 (configuration not stated),–,–,–,–,·,–,·
CC(Sc1nc2ncc(Cl)cc2[nH]1)C(=O)NC1(C#N)CCCCC1 (configuration not stated),–,–,–,–,·,–,·
Cc1cc(C)n(S(=O)(=O)c2ccc(Cl)cc2)n1,–,–,–,–,–,–,·
N#Cc1nc(-c2ccco2)oc1N1CCc2ccccc2C1,44,–,–,–,–,–,–
O=C(/C=C/c1cccc(Br)c1)N1CCN(c2ccccn2)CC1,42,–,–,–,–,–,–
C/C(=N/NC(=O)c1ccc(Br)o1)c1cccc(NC(=O)c2ccc(C)o2)c1,44.2,–,–,–,–,–,–
Clc1c2c(nc3ccccc13)CCC2,–,–,–,–,–,–,·
O=C(CSc1n[nH]c(-c2ccccc2O)n1)N1CCCc2ccccc21,45,–,–,–,–,–,–
CCOc1ccc(NC(=O)CCS(=O)(=O)c2ccc(C)cc2)cc1,–,–,–,–,–,–,·
O=C(c1ccccc1Br)N1N=C(c2ccccc2)CC1c1ccccc1F (configuration not stated),50.5,–,–,–,–,–,48.0
COc1ccc(OCCCCn2c(CO)nc3ccccc32)cc1,–,–,–,–,–,–,·
N#Cc1c(-c2ccccc2)cc(C2CC2)nc1N,42,–,–,–,–,–,–
COc1cc2c(cc1OC)C(C)N(C(=O)c1cc3c(C)cc(C)cc3[nH]1)CC2 (configuration not stated),41,–,–,–,–,–,–
O=C(Nc1ccc2nc3n(c(=O)c2c1)CCCC3)c1ccccc1F,–,–,–,–,–,–,·
Cc1cccc(OCC(=O)Nc2ccccc2N2CCN(C(=O)C(C)C)CC2)c1C,48,–,–,–,–,–,30
CNc1nc(-c2ccccc2)nc(-c2ccccc2)c1C#N,–,–,–,–,–,–,·
CC(Cl)C(=O)NC(=O)NC12CC3CC(CC(C3)C1)C2 (configuration not stated),42.1,–,–,–,–,–,–
SMILES,tim10-1 inh,TIM10 inh,NALP3 yeast inh,V-ATPase pH,NALP1 inh,tim23-1 inh,tim10-1 confirm
COc1ccccc1CNC(=O)C(C)n1cccc1C(=O)c1ccccc1 (configuration not stated),–,–,–,–,–,–,·
CCCCn1c(N)c(N(CC(C)C)C(=O)c2cc3ccccc3cc2OC)c(=O)[nH]c1=O,·,·,·,–,·,·,·
CCC(=O)Nc1nnc(S(=O)(=O)N2CCc3ccccc32)s1,48.6,–,–,–,–,–,–
CCc1ccc(CNC(=O)CCCn2c(=O)c3cccn3c3cccnc32)cc1,46.3,–,–,–,–,–,–
CC(C)(C)[C@H]1CCC(=O)N([C@H](CN=[N+]=[N-])Cc2ccccc2)CC1,41,–,–,–,–,–,–
Cc1ccc(C2=N/C(=C\c3cccs3)C(=O)N2Nc2ccccc2)cc1,–,–,–,–,–,–,·
CCCCCCCSc1nsc(N)n1,45,–,–,–,–,–,–
O=C(c1ccc2c3n(nc2c1)-c1ccccc1CO3)N1CCCCC1,51.0,–,–,–,–,–,48.5
COC(=O)c1ccc(/C=N/OCC(=O)NCc2ccc(F)cc2)cc1,–,–,–,–,–,–,·
CCC(C)Oc1nc(C)cc(C)c1S(=O)(=O)c1ccccc1C (configuration not stated),44,–,–,–,–,–,–
COc1ccccc1/C=C/C(=O)OCC(=O)NC(=O)NC1CCCC1,–,–,–,–,·,–,·
O=C(C1CCC(C(=O)N2CCc3ccccc32)CC1)N1CCc2ccccc21 (configuration not stated),–,–,–,–,·,–,·
COc1ccc(NC(=O)CSCC(=O)N(C)CC(=O)Nc2cccc3ccccc23)cc1,–,–,–,–,·,–,·
COc1ccccc1NC(=O)C(=O)N/N=C(\C)CC(=O)Nc1ccccc1C(F)(F)F,–,–,–,–,–,–,·
COc1ccc(/C=N/NC(=O)c2cc(C34CC5CC(CC(C5)C3)C4)[nH]n2)cc1OC,–,–,–,–,–,–,·
CN(CCOc1ccccc1)CC(=O)Nc1ccc(Br)cc1F,–,–,–,–,–,–,·
O=C1c2ccccc2S(=O)(=O)c2cc(C(=O)N(c3ccccn3)c3ccccn3)ccc21,40.7,–,–,–,–,–,–
Cc1onc(-c2ccccc2)c1C(O)c1ccc(F)cc1 (configuration not stated),–,–,–,–,–,–,·
c1ccc2c(c1)ccc1nnc(SCc3ccc4c(c3)OCCO4)n12,45,–,–,–,–,–,29
O=C(CSc1nnc(COc2ccc(F)cc2)o1)N1c2ccccc2CCc2ccccc21,42,–,–,–,–,–,–
N#CC(C#N)=CC1=C2OC(c3ccccc3)=CC(c3ccccc3)=C2CCC1,48.4,–,–,–,–,–,–
COC(=O)C[C@H]1c2cc(F)ccc2S(=O)(=O)N1Cc1ccccc1,–,–,–,–,·,–,·
N#CN1CCC(NS(=O)(=O)c2ccc(C(F)(F)F)cc2)CC1,–,–,–,–,·,–,·
Cc1ccccc1NC(=O)c1cccc(C(=O)Nc2ccccc2C)n1,–,–,–,–,–,–,·
Cc1cc(C(=O)COC(=O)c2cccc(O)c2)c(C)n1C1CC1,–,–,–,–,·,–,·
